# Results reported in PubChem BioAssay AID1259312 (Keith Lab, Institute of Cancer Science, University of …, 2017).
# “And” between values parts separate entries of the source, which are not always exact repeats. Equal entries are not always repeated. Screen size: about 4,500 compounds; about 200 (4.4%) were called active.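 How the source made its calls: active means cell survival measured by absorbance rises more than 2.5-fold over infected cells without compound; inactive means the rest.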 What follows is part of a selection rich in actives, with near analogues and random picks from the rest. Some structures have more than one record in an assay (separate samples or runs), and their calls can disagree.
# Assay: survival after telomere uncapping, modulators, primary screen, cell-based (AID 1259312);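 further: virus expresses mutant telomerase RNA that uncaps telomeres and kills cells; compound added 2 days after infection so exposure lasts 3 days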
# Conditions: HCT116 + Ad-hTR-mut, MTT, 5 d; at 10 µM, stronger effect = higher value
row,Compound,fold change
1,O=C(NCCN1CCOCC1)C(=O)NCCN1CCOCC1,1.02 (inactive)
2,CC1CCCN(S(=O)(=O)c2ccc(Cl)cc2)C1 (stereo not given),5.69 (active)
3,CSc1nc(SCC(=O)c2ccc3c(c2)OCO3)nc(N)c1C#N,1.54 (inactive)
4,COc1ccc(S(=O)(=O)N2CCN(CCO)CC2)cc1,-1.24 (inactive)
5,O=C1C2C3c4ccccc4C(c4ccccc43)C2C(=O)N1c1ccc2ccccc2c1 (stereo not given),3.16 (active)
6,Nc1nc(-c2ccc(Cl)c(Cl)c2)cs1,1.69 (inactive)
7,OCCOc1c(Cl)cc(Cl)c2cccnc12,-1.42 (inactive)
8,O=C1NC(=S)S/C1=C\c1ccsc1,-1 (inactive)
9,O=S(=O)(Nc1cccc(F)c1)c1ccc(F)cc1,-1.33 (inactive)
10,Cc1cccn2c(=O)c(C=O)c(Nc3cccc(Cl)c3)nc12,-1.44 (inactive)
11,O=C1C(=Cc2c[nH]c3ccccc23)C(=O)c2ccccc21,-1.41 (inactive)
12,COc1ccc(C2C3CCC=C3C(C#N)=C(N)C2(C#N)C#N)cc1 (stereo not given),-1.15 (inactive)
13,COC1OC2COC(c3ccccc3)OC2C(O)C1OS(=O)(=O)c1ccc(C)cc1 (stereo not given),2.36 (inactive)
14,c1ccc2c(c1)nnn2CN1CCN(c2ccc3c(c2)OCO3)CC1,-1.48 (inactive)
15,O=[N+]([O-])c1ccc(N=Cc2cc(Br)cc(Br)c2O)cc1,active
16,c1ccc(-c2ccc3ccccc3n2)nc1,-1.13 (inactive)
17,CC(C)N1C=C(Cc2cccnc2)C2=C(C1)C(c1cccnc1)C(C#N)=C(N)O2 (stereo not given),2.25 (inactive)
18,CC1(C)CC(NS(=O)(=O)c2ccccc2)CC(C)(C)N1,-1.13 (inactive)
19,O=C1C=CC(=O)N1c1cc(Cl)cc(Cl)c1,-1.38 (inactive)
20,CC1=C(C(=O)OCC2CCCO2)C(c2ccc(C)o2)C2=C(CC(C)(C)CC2=O)N1 (stereo not given),2.87 (active)
21,N#Cc1cnn2cc(-c3[nH]ncc3[N+](=O)[O-])cnc12,3.75 (active)
22,O=c1[nH]c2ccc(F)cc2c(=O)c2ccccc12,1.22 (inactive)

row,Compound,fold change
1,CC1CCCN(S(=O)(=O)c2ccc(Br)cc2)C1 (stereo not given),1.44 (inactive)
2,CC(C)(C)c1[nH]nc2c1C1(C(=O)Nc3ccccc31)C(C#N)=C(N)O2 (stereo not given),4.19 (active)
3,O=c1[nH]n2cc(-c3[nH]ncc3[N+](=O)[O-])cnc2c1[N+](=O)[O-],4.1 (active)
4,COC(=O)CNC(=O)c1ccn[nH]1,-1.28 (inactive)
5,COc1ccc(S(=O)(=O)N2CC(C)CC(C)C2)cc1 (stereo not given),3.34 (active)
6,Cc1ccc(C2C(C#N)=C(N)OC3=C2C(=O)CCC3)o1 (stereo not given),-2.21 (inactive)
7,O=S(=O)(c1ccccc1)N1CCN(CCO)CC1,-1.34 (inactive)
8,C#CCN1C(=O)S/C(=C\c2ccc(N3CCCC3)cc2)C1=O,-1.24 (inactive)
9,O=C(Nc1ccc(F)cc1)Nc1nncs1,-1.15 (inactive)
10,Oc1c(Br)cc(Br)cc1C=Nc1ccc(Cl)c(Cl)c1,inactive
11,COc1cc(C2C(C#N)=C(N)Nc3oc(C)nc32)cc(OC)c1OC (stereo not given),2.2 (inactive)
12,CCc1ccc(C(C2C(=O)CC(C)(C)CC2=O)C2C(=O)CC(C)(C)CC2=O)s1,-2.62 (inactive)
13,N#Cc1c(C(F)(F)F)cc(-c2cccs2)oc1=S,-2.59 (inactive)
14,O=S(=O)(NCc1ccco1)c1ccc(Br)cc1,2.26 (inactive)
15,NC1CCCc2c1[nH]c1ccc(Br)cc21 (stereo not given),-11 (inactive)
16,COC(=O)NNC(=O)CCCOc1ccc(Cl)cc1Cl,1.34 (inactive)
17,O=c1[nH]nc(C[N+](=O)[O-])c2ccccc12,1.05 (inactive)
18,O=C(C[n+]1ccccc1)c1ccc(Br)cc1,-1.26 (inactive)
19,Cc1cc(C)c2oc(-c3cc(N)ccc3Cl)nc2c1,1.24 (inactive)
20,Cc1cccc(N2CCC(N=CN3CCOCC3)=N2)c1,2.57 (active)
21,CC(Nc1cc(Cl)ccc1[N+](=O)[O-])C12CC3CC(CC(C3)C1)C2 (stereo not given),-1.01 (inactive)
22,Cc1ccc(C2C(C#N)=C(N)OC3=C2C(=O)CC(C)(C)C3)s1 (stereo not given),-4.43 (inactive)

row,Compound,fold change
1,CC(=O)OC1CCC2(C)C(=CCC3C2CCC2(C)C(C(C)O)CCC32)C1 (stereo not given),3.23 (active)
2,O=C1CCCN1c1ccc(S(=O)(=O)Nc2ccc3oc4c(c3c2)CCCC4)cc1,1.03 (inactive)
3,Oc1c(Br)cc(Br)cc1C=Nc1ccc(F)cc1,inactive
4,O=C(O)CCn1cnnn1,-1.36 (inactive)
5,N#Cc1c(-c2ccc(Cl)cc2Cl)csc1N,-1.22 (inactive)
6,Oc1ccc2ccccc2c1CNCCNCc1c(O)ccc2ccccc12,3.72 (active)
7,CN1CCc2c(sc(N)c2C#N)C1,1.58 (inactive)
8,O=S(=O)(NCC1CCCO1)c1ccccc1 (stereo not given),-1.72 (inactive)
9,O=S(=O)(Nc1ccc(Br)cc1)c1ccccc1,2.66 (active)
10,CNS(=O)(=O)c1ccc(N)cc1,1.14 (inactive)
11,Cc1ccc2c(c1)C(O)(CC(=O)c1ccc3c(c1)OCO3)C(=O)N2 (stereo not given),-1.44 (inactive)
12,CCn1c(-c2ccccc2)nn(CN2CCOCC2)c1=S,1.15 (inactive)
13,Cc1cccc2c1N(C(=O)c1ccc(-c3ccccc3)cc1)C(C)(C)c1ssc(=S)c1-2,-1.16 (inactive)
14,COc1ccc(S(=O)(=O)NC(C)C)cc1,-1.48 (inactive)
15,O=C1NC(=S)S/C1=C/c1ccc(O)cc1,3.65 (active)
16,O=C1CCCN1c1ccc(S(=O)(=O)Cl)cc1,1.34 (inactive)
17,OCC1(O)OC[C@H](O)[C@@H](O)[C@@H]1O (stereo not given in full),2.95 (active)
18,S=c1[nH]nc(Cc2cccc3ccccc23)o1,-2.84 (inactive)
19,N#CC1=C(N)n2c(s/c(=C\c3ccc(Br)cc3)c2=O)=C(C#N)C1c1ccc(Br)cc1 (stereo not given),-1.13 (inactive)
20,CC1CC[C@H](C(C)C)C(O)C1 (stereo not given in full),-1.42 (inactive)
21,Nc1ccc(Cn2ccnc2)cc1,-1.06 (inactive)
22,Cc1ccc(-c2c(C#N)c(N)nc3c2CCCCC3)s1,-2.73 (inactive)

row,Compound,fold change
1,CC(C)N1C=C(Cc2ccc(F)cc2)C2=C(C1)C(c1ccc(F)cc1)C(C#N)=C(N)O2 (stereo not given),1.45 (inactive)
2,N#CC1=C(N)C(C#N)(C#N)C2=CCCC2C12CCCCC2 (stereo not given),2.06 (inactive)
3,Cn1c(=O)oc2ccc(S(=O)(=O)Nc3ccc4c(c3)CCN4S(C)(=O)=O)cc21,-1.03 (inactive)
4,O=S(=O)(Nc1cc(Cl)cc(Cl)c1)c1cccs1,-1.41 (inactive)
5,O=c1[nH]nc(CSCc2ccc(Cl)cc2)[nH]1,inactive
6,CCOC(=O)c1sc(N2N=C(C)/C(=C\c3ccc(C)o3)C2=O)nc1C,-1.12 (inactive)
7,Clc1ccc(CSc2nnc(-c3cccc(Br)c3)o2)c(Cl)c1,2.77 (active)
8,CCOC(=O)c1nonc1N,3.82 (active)
9,Nc1nnc(SCc2cccc(CSc3nnc(N)s3)n2)s1,1.27 (inactive)
10,CCOc1ccc2c(c1)-c1c(sn(-c3ccc(OC)cc3)c1=S)C(C)(C)N2,-1.06 (inactive)
11,CS(=O)(=O)N1CCc2ccccc21,1.49 (inactive)
12,c1ccc(-c2nc(SCc3ccon3)[nH]c2-c2ccccc2)cc1,-1.7 (inactive)
13,Nc1nonc1-c1ccccc1,-1.8 (inactive)
14,CCOC(=O)c1c(C)nn2cc(-n3cc([N+](=O)[O-])cn3)cnc12,5.25 (active)
15,CC(=O)/C(=C1/OC(=O)c2ccccc21)c1ccc(C(C)=O)cc1,5.97 (active)
16,COC1OC2COC(c3ccccc3)OC2C(O)C1O (stereo not given),3.25 (active)
17,S=c1[nH]nc(Cn2cnc3ccccc32)n1-c1ccccc1,1.13 (inactive)
18,O=C1CC(c2ccccc2)CC2=C1C(c1ccc(-c3ccccc3)cc1)Nc1ccccc1N2 (stereo not given),1.1 (inactive)
19,COc1ccc2[nH]c(=O)c(=O)[nH]c2c1,1.16 (inactive)
20,NCCNC(=O)c1nonc1N,1.63 (inactive)
21,CCN(CC)CCNc1ccc([N+](=O)[O-])cc1[N+](=O)[O-],3.5 (active)
22,Oc1ccc2ccccc2c1Sc1c(O)ccc2ccccc12,-2.97 (inactive)

row,Compound,fold change
1,CCOC(=O)c1c(NC(=O)c2ccco2)sc(C(=O)N2CCCC2)c1C,-2.09 (inactive)
2,CC(=NCCCN1CCOCC1)c1c(C(F)(F)F)[nH]n(-c2nc3ccccc3s2)c1=O,inactive
3,O=c1c2ccc(Cl)c3c(Cl)ccc(c32)c2nc3ccccc3n12,-2.06 (inactive)
4,O=c1n(Cc2ccon2)c2ccccc2n1Cc1ccon1,-2.68 (inactive)
5,O=C(O)CCCc1c[nH]c2ccccc12,3.42 (active) and -1.18 (inactive)
6,COCCNC(=O)C(=O)NCCC1=CCCCC1,1.05 (inactive)
7,O=S(=O)(Nc1ccc2c(c1)OCO2)c1ccc(Cl)cc1,-1.43 (inactive)
8,O=[N+]([O-])c1ccc(NCCc2cccs2)nc1,2.58 (active)
9,CC1Oc2ccc(S(=O)(=O)NCCCn3ccnc3)cc2NC1=O (stereo not given),1.47 (inactive)
10,C=CCOC(=O)c1sc(NC(=O)c2ccco2)nc1C,-1.45 (inactive)
11,COC(=O)/C(C#N)=C/c1cc(C)sc1C,1.01 (inactive)
12,O=c1c2ccccc2c2nc3c(c(-c4cccc(Br)c4)c12)c(=O)c1ccccc13,-1.26 (inactive)
13,CCCCCCCCCCCC(=O)Nc1nccs1,-1.36 (inactive)
14,CN(C)c1nc(N)nc(CN(C)S(=O)(=O)c2ccccc2)n1,-1.09 (inactive)
15,C=CCn1c(COc2ccccc2)n[nH]c1=S,1.52 (inactive)
16,CC1CC(C)CN(S(=O)(=O)c2ccc(Cl)cc2)C1 (stereo not given),3.13 (active)
17,COc1ccc(CC2=CN(C)CC3=C2OC(N)=C(C#N)C3c2ccc(OC)cc2)cc1 (stereo not given),1.19 (inactive)
18,O=[N+]([O-])c1cc(Br)cc(C=NCCCCCCN=Cc2cc(Br)cc([N+](=O)[O-])c2O)c1O,inactive
19,C=CC[C@H]1CC=C[C@H](CC=C)N1C(C)=O,-1.11 (inactive)
20,Nc1cc(Cl)ccc1N1CCOCC1,1.23 (inactive)
21,COC(=O)C1=C(C(=O)OC)SC2(S1)C(C(=O)OC)=C(C(=O)OC)SC1=C2c2cc(OC)ccc2NC1(C)C,1.52 (inactive)
22,Cc1cc(Cl)c2ccccc2n1,-1.67 (inactive)
